We go through 16 compounds from PubChem BioAssay (NCI).

Test systems include T-47D breast; BT-549 breast; MDA-MB-435 melanoma; SW-620 colon; MCF7 breast; HCC-2998 colon; KM12 colon; HCT-116 colon.
Holding throughout (experiment): NCI-60 one-dose screen, 48 h (100 = growth as untreated, 0 = no growth, -100 = all killed)
What all share (conditions): 10 µM unless noted

Molecules are shown by their SMILES. Compounds without any hit were thinned out: in the full panel of roughly 83,000, 20% have a hit.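 A percent growth of 40 corresponds to 60% growth inhibition; 0 means no net growth; -100 means all cells died. Active threshold: below 10.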 Unmarked numbers belong to inactive results. Calls of active or inactive are those of the source.

`C/C(=N\NC(=O)C(C)SC(C)C(=O)N/N=C(\C)c1cccnc1)c1cccnc1` (centres undefined): the growth in the assay on T-47D breast was 104%; in the assay with BT-549 breast, 106%; in the assay on MDA-MB-435 melanoma, 106%; in the assay with SW-620 colon, 96.9%; in the assay with MCF7 breast, 95.7%; with HCC-2998 colon, 106%. Moreover, the growth with KM12 colon was 107%.
Regarding `Cc1ccccc1-c1nc(C(Cl)Cl)nc2cc(-c3ccccc3)nn12`, the growth is 40.1% with T-47D breast; 92.9% in the assay with BT-549 breast; 56.6% with MDA-MB-435 melanoma; 53.5% in the assay on SW-620 colon; 55% in the assay with HCT-116 colon; 69.2% with HCC-2998 colon. In addition, the growth in the assay with KM12 colon is 36.5%.
For the compound `CC(=O)O[C@@H]1CCN2C(=O)N(C)c3ccccc3[C@@H]2C1`, the growth in the assay on T-47D breast is 92.8%; in the assay on BT-549 breast, 108%; in the assay on MDA-MB-435 melanoma, 107%; in the assay on SW-620 colon, 113%; in the assay with HCT-116 colon, 102%; in the assay on HCC-2998 colon it was 104%. Moreover, the growth with KM12 colon was 116%.
Turning to `Cn1c2c(c3ccc(Cl)cc31)-n1cccc1C2=O`, the growth in the assay with T-47D breast is 95.2%; with BT-549 breast it was 92.6%; with MDA-MB-435 melanoma, 112%; in the assay on SW-620 colon, 93.7%; in the assay with MCF7 breast, 74.2%; with KM12 colon, 100%.
As to `Fc1ccc2[nH]cc(-c3nc(-c4c[nH]c5ncccc45)cs3)c2c1`, the growth with T-47D breast was 47.3%; in the assay with BT-549 breast, 20.6%; in the assay on MDA-MB-435 melanoma, 62.1%; in the assay with SW-620 colon, 47.2%; in the assay on HCT-116 colon it was 26.2%; with HCC-2998 colon it was 84.4%. In addition, the growth in the assay with KM12 colon was 38.9%.
Take `COc1ccc2c(c1)C/C(=C\c1cc(-c3cc(OC)c(OC)c(OC)c3)n[nH]1)C2=O`: the growth in the assay with T-47D breast was 73.4%; with BT-549 breast it was 85.2%; with MDA-MB-435 melanoma, 91.5%; with SW-620 colon, 91.1%; with MCF7 breast it was 56.3%; in the assay with KM12 colon, 85%.
Regarding `C=C(C)[C@@H]1CC[C@]2(C(=O)O)CC[C@]3(C)[C@H](CC[C@@H]4[C@@]5(C)C/C(=C/c6cccc(I)c6)C(=O)C(C)(C)[C@@H]5CC[C@]43C)[C@@H]12`, the growth is 4.75% (active) in the assay on T-47D breast; 35.3% in the assay on BT-549 breast; 32.1% with MDA-MB-435 melanoma; 17.9% in the assay with SW-620 colon; 5.1% (active) in the assay on HCT-116 colon; 28.8% in the assay with HCC-2998 colon. Moreover, the growth with KM12 colon is 15.1%.
In the case of `C#Cc1cccc(NC(=O)C2CCCN(C(=O)CCl)C2)c1` (centres undefined), the growth was 84.2% [8.25 µM] in the assay on T-47D breast; 55.1% [8.25 µM] with BT-549 breast; 43.8% [8.25 µM] with MDA-MB-435 melanoma; 20.5% [8.25 µM] in the assay with SW-620 colon; 13% [8.25 µM] in the assay on HCT-116 colon; 97.2% [8.25 µM] in the assay on HCC-2998 colon. For the same compound, the growth in the assay with KM12 colon was 94.7% [8.25 µM].
`Nc1nc(Br)nc2c1ncn2C1CC(O)C(CO)O1` (centres undefined): the growth with T-47D breast was 70.1%; in the assay with BT-549 breast, 50.1%; with MDA-MB-435 melanoma it was 56.5%; with SW-620 colon it was 60.1%; in the assay on HCT-116 colon, 37.9%; in the assay on HCC-2998 colon it was 58.9%. Further, in the assay on KM12 colon, the growth was 78.6%.
On to `CC(=O)c1c(C)[nH]c(-c2nc3ccc(N4CCN(C)CC4)cc3[nH]2)c1-c1ccc2c(c1)OCCO2`, for which the growth was 37.7% in the assay with T-47D breast; 63% in the assay on BT-549 breast; 34.9% with MDA-MB-435 melanoma; 59.7% in the assay on SW-620 colon; 32.1% in the assay on HCT-116 colon; 45% with HCC-2998 colon. Besides, in the assay with KM12 colon, the growth is 48.9%.
With `Cn1cc(-c2nc(-c3cn(C)c4ncccc34)cs2)c2cc(F)ccc21`, the growth is 48.1% in the assay with T-47D breast; 49% in the assay with BT-549 breast; -15.1% (active) in the assay on MDA-MB-435 melanoma; 26.9% in the assay with SW-620 colon; 18.6% with HCT-116 colon; 53% in the assay with HCC-2998 colon. The growth in the assay with KM12 colon is 22.2%.
Regarding `COc1ccc(-c2nc3c(c(C)nn3-c3ccc(F)cc3)c(=O)[nH]2)cc1`, the growth with T-47D breast is 20.2%; in the assay with BT-549 breast, 76.3%; with MDA-MB-435 melanoma, 74.7%; in the assay with SW-620 colon, 74.6%; in the assay with MCF7 breast it was 73.7%; in the assay on HCC-2998 colon, 98.4%. Besides, the growth in the assay on KM12 colon was 84.4%.
As for `Nc1nc2c(c(=O)[nH]1)C(c1ccc3c(c1)OCO3)C=C(C(=O)O)N2` (centres undefined), the growth was 106% with T-47D breast; 91.9% in the assay on BT-549 breast; 97.7% in the assay with MDA-MB-435 melanoma; 106% with SW-620 colon; 92.7% in the assay on MCF7 breast; 110% in the assay on KM12 colon.
Regarding `COc1ccc2c(c1)c(-c1nc(-c3c[nH]c4ncccc34)cs1)cn2CCNC(=O)OC(C)(C)C`, the growth in the assay with T-47D breast was 9.63% (active); with BT-549 breast, 84.5%; in the assay with MDA-MB-435 melanoma it was 94.7%; with SW-620 colon it was 96%; in the assay on HCT-116 colon, 87.6%; in the assay on HCC-2998 colon, 96.6%. In the assay on KM12 colon, the growth is 46.1%.
On to `COc1cccc(-c2nn(-c3ccccc3)cc2-c2ccnc(NCCCNS(=O)(=O)c3cccc(F)c3)c2)c1`, for which the growth is -1.01% (active) with T-47D breast; 24.3% with BT-549 breast; 22.4% in the assay with MDA-MB-435 melanoma; 39.9% in the assay with SW-620 colon; 18.4% with HCT-116 colon; 11.7% in the assay on HCC-2998 colon. In the assay with KM12 colon, the growth was 24.5%.
Consider `Cc1cccc2c1NC(=O)[C@@]21[C@H](C(=O)c2ccccc2)[C@]2(C(=O)Nc3ccccc32)[C@H]2CCCN21`, for which the growth was 32.6% [100 µM] in the assay on T-47D breast; 10.4% [100 µM] in the assay on BT-549 breast; 61.8% [100 µM] in the assay with MDA-MB-435 melanoma; 11.7% [100 µM] in the assay with SW-620 colon; -36.1% [100 µM] (active) with HCT-116 colon; 19.7% [100 µM] with HCC-2998 colon. In addition, the growth with KM12 colon is 40.3% [100 µM].
